# TIM10 inh – growth inhibitors of TIM10 yeast strain. AID 463195. inhibition, % at 10 µM. 1.4% of 330,000 active. S. cerevisiae TIM10 strain growth, BacTiter-Glo luminescence, 24 h;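 active = inhibition of 40% or more at the single tested concentration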;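 note: wild-type TIM10 isogenic control strain grown at permissive 25 °C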
# NLRP3 yeast inh – inhibitors of NALP3 inflammasome in yeast | Yeast reconstituted NLRP3/ASC/caspase-1, beta-gal luminescence, 24 h | inhibition, % at 10 µM | 0.39% of 330,000 active;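 active = inhibition of 50% or more; inactive = inhibition below 50%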
# tim10-1 inh – growth inhibitors of tim10-1 mutant yeast; inhibition, % at 20 µM; S. cerevisiae tim10-1 ts strain growth, BacTiter-Glo, 24 h; 2.2% of 330,000 active;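 active = inhibition of at least 40%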;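 note: mutant grown at 25 °C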
# SKKanGAS inh – SKKanGAS growth inhibition; S. pyogenes SKKanGAS, kanamycin growth, BacTiter-Glo, 6 h; 1.3% of 300,000 active; inhibition, % at 7.5 µM; AID 1662;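 active = mean replicate score, as percent of positive control median, at least 50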;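 note: strain carries kanamycin resistance gene driven by streptokinase promoter and grows in 40 µg/ml kanamycin; loss of luminescence reflects streptokinase promoter inhibition or plain growth inhibition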
# PfHsp90 yeast 2 – inhibits growth of yeast expressing Plasmodium falciparum Hsp90; S. cerevisiae expressing PfHsp90, BacTiter-Glo ATP, 48 h; yeast lacking PDR1 and PDR3 efflux regulators; inhibition, % at 9.4 µM; 0.32% of 310,000 active;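 active = every replicate shows inhibition above about 80%, whatever the replicate mean, limit read from the data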
# tim23-1 inh – growth inhibitors of tim23-1 mutant yeast | AID 463212 | inhibition, % at 20 µM | 1.3% of 330,000 active | S. cerevisiae tim23-1 growth, BacTiter-Glo luminescence, 24 h;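 active = growth inhibition of the mutant yeast at or above 50%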;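 note: temperature-sensitive mutant grown at 25 °C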
# Numbers stand for hits; i = inactive; nt = not tested or not shown. Only some compounds are listed: those with a hit (about 4.6% of all), similar ones and a draw of the others.
SMILES,TIM10 inh,NLRP3 yeast inh,tim10-1 inh,SKKanGAS inh,PfHsp90 yeast 2,tim23-1 inh
CCN(C(=O)COC(=O)CC1CCCCC1)c1c(N)n(Cc2ccccc2)c(=O)[nH]c1=O,i,i,i,nt,nt,i
CCOC(=O)c1cnc(N2CCN(c3ccccc3)CC2)[nH]c1=O,i,i,i,i,i,i
CC1C(=O)C(C)C(c2cccc(Br)c2)NC1c1cccc(Br)c1 (centres undefined),i,i,i,60,i,i
CCOC(=O)c1ccc(Nc2nc(C)nc3c2nnn3Cc2ccccc2)cc1,i,i,i,53.0,i,i
Cc1ccccc1OCCCCc1c(C)n[nH]c1C,i,i,i,95,nt,i
O=[N+]([O-])c1ccc(Sc2nnnn2-c2ccccc2)nc1,i,i,i,i,nt,i
CSc1nc2ccc(S(=O)(=O)NC3CCCCC3)cc2s1,i,i,i,i,104,i
COc1ccccc1Cn1c(-c2ccco2)nc2nc3ccccc3nc21,i,i,i,i,i,i
Cc1ccc(C(=O)NC(=S)NNC(=O)c2ccccc2)cc1,i,i,i,77,i,i
NC(=S)NNC(=O)Nc1cccc(Cl)c1,i,i,i,i,i,i
Fc1ccc2[nH]c3c(N4CCc5ccccc5C4)ncnc3c2c1,i,i,i,i,nt,i
Cc1cc(C(F)(F)F)c2c(C)nn(-c3ccccc3)c2n1,i,i,i,i,i,i
CN(C)c1ccc(N/C(N)=N/c2nc(C(F)(F)F)cc(C(F)(F)F)n2)cc1,i,i,i,i,i,i
COc1ccccc1N=C1NC(=O)/C(=C/c2ccc(N(C)C)cc2)S1,i,i,i,56,i,i
CC(C)c1ccc(NC(=O)c2sccc2-n2cccc2)cc1,i,i,i,i,i,i
O=C(/C=C/c1ccco1)NC(=S)Nc1cc(C(F)(F)F)ccc1N1CCOCC1,i,i,i,i,i,i
COc1ccc(-c2cc(-c3ccccc3)c(C#N)c(=S)[nH]2)cc1,i,i,i,i,i,i
CC(C)=CCc1cc([C@@H]2CC(=O)c3ccc(O)c(CC=C(C)C)c3O2)ccc1O,i,i,i,86,i,i
CCC(C)(C)n1nnnc1C(c1cccnc1)N1CCC(Cc2ccccc2)CC1 (centres undefined),i,i,i,i,83,i
COc1cc2ncnc(N[C@H](C)c3ccccc3)c2cc1OC,i,i,i,i,i,i
CCc1cc[n+](C2=C([O-])c3ccccc3C(=O)/C2=N\S(=O)(=O)c2cccs2)cc1,i,i,i,89,i,i
COc1ccc(C(=O)c2cc3c(cc2[N+](=O)[O-])OCCO3)cc1,i,i,i,i,i,i
COc1cc2c(cc1OC)C(=O)N1[C@H]3c4ccccc4OC[C@@H]3[C@H](c3ccccc3)[C@]1(C)C(=O)N2,i,i,i,nt,86,i
COc1ccc(S(=O)(=O)NC2CC3CCC2C3)cc1Br (centres undefined),i,i,i,i,114,i
CC(C)CC(=O)Nc1ccc(C(=O)NNC(=S)NC(=O)C2CCCCC2)cc1,i,i,i,93,i,i
SMILES,TIM10 inh,NLRP3 yeast inh,tim10-1 inh,SKKanGAS inh,PfHsp90 yeast 2,tim23-1 inh
COc1ccc(C(=O)N/C(=C\c2ccccc2)C(=O)Nc2ccccc2C(=O)O)cc1,i,i,i,i,i,i
CCNc1nc(NCC)nc(-n2nc(C)cc2C)n1,i,i,i,87,i,i
Cc1ccc2sc(C)cc(=O)c2c1,nt,nt,nt,nt,i,nt
Oc1ccccc1-n1c(-c2ccccc2)ccc1-c1ccccc1,i,i,i,i,i,i
CSC(=S)NN=C(C)c1cccc(C)n1,nt,nt,nt,nt,105,nt
COc1cccc2c1C(=O)c1c(O)c3c(c(O)c1C2=O)CC(O)(C(C)=O)CC3OC1CC(N(C)C)C(O)C(C)O1 (centres undefined),nt,nt,nt,nt,98,nt
CCn1nc(NC(=O)c2ccncc2)c2cc3cc(C)ccc3nc21,i,i,i,91.2,i,i
COc1ccc(/C=C2\Sc3ccc(C(=O)N4CCN(Cc5ccccc5)CC4)cc3N(C)C2=O)cc1OC,i,i,i,70.9,i,i
C=CCOc1ccc(C2C(C(=O)c3ccco3)=C(O)C(=O)N2c2nnc(C)s2)cc1 (centres undefined),i,i,i,i,i,i
C=CCn1c(O)c(N=NC(=S)Nc2cccc(OC)c2)c2ccccc21,i,i,i,87,i,i

# Bioassay records as filed in PubChem BioAssay.
